The list is not random: actives were taken first. Their share in the collection is about 2.1%.
FUS suppressor: qHTS for Suppressors of FUS Proteinopathy: Primary screen using FUS-linked yeast assay | S. cerevisiae FUS-expressing, growth rescue, OD600, 24 h | Potency, µM (highest dose often 76.6 µM), hits mostly activators | 0.24% of 390,000 active; also: nearly all actives have a fitted effect of over 55% in size
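Yeast FUS proteinopathy model; galactose-induced FUS (2%), starting OD 0.005. Cpds in dilution series, 24hr, 30C, 99% humidity. Abs 600 nm growth. Pos ctrl CP55940 (top 92uM final); neg ctrl DMSO.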
Abeta rescue: qHTS for compounds that reverse cellular toxicity of Amyloid beta (A-beta) peptide in yeast: Primary Screen. Potency, µM (top dose mostly 46.1 µM), most hits filed as activators. yeast expressing A-beta42, growth rescue, OD600, 48 h; response scale: 0% DMSO, 100% iron-clioquinol control. AID 1347071, 2019. 0.063% of 410,000 active; also: nearly all actives have a fitted effect of over 55% in size
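Growth rescue measured by 600 nm absorbance after 48 h yeast culture at 30 C with compound. Values normalized between DMSO and an equimolar ferric chloride plus clioquinol control.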
aSyn yeast inh: qHTS of alpha-syn Inhibitors | Potency, µM (doses to about 46.1 µM), usual class: activators | Yeast expressing alpha-synuclein, growth rescue, BacTiter-Glo, 24 h | 0.14% of 370,000 active; also: nearly all actives have a fitted effect of over 65% in size
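Galactose-induced alpha-syn yeast (OD600=0.02, raffinose-pregrown) + pinned cpd, 24 hr, 30 deg C; growth by BacTiter-Glo luminescence. Growth restoration scores as activation.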
TDP-43 yeast inh: qHTS of TDP-43 Inhibitors; TDP-43 expressing yeast growth rescue, BacTiter-Glo, 24 h; AID 652104, 2013; 1.8% of 410,000 active; Potency, µM (titrated, usually from 46.1 µM), most hits filed as activators; also: nearly all actives have a fitted effect of over 50% in size
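Luminescence from BacTiter-Glo reports growth of TDP-43-expressing yeast after 24 hr at 30 deg C with compound. Cells were raffinose-pregrown to mid-log, then seeded in galactose medium at OD600=0.02.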
Each line names hits and unclear results; the compound was inactive in the other large screens. Calls follow the shape of the dose curve; as a rule, active = well fitted curve in the direction sought with a large enough effect; inconclusive = small, poorly fitted or top-dose-only effect, or another doubt; inactive = no such curve, though single readings can be large; an effect the other way counts as inactive or inconclusive.

Cc1ccc(S(=O)(=O)N2CCOCC2)cc1NC(=O)COC(=O)CCc1c[nH]c2ccccc12	none (no result: FUS suppressor)
CN(C(=O)C1Cc2c(-c3ccccc3Oc3ccccc3)ccnc2O1)c1ccccc1 (configuration not stated)	FUS suppressor inconclusive, TDP-43 yeast inh inconclusive
O=C(CCn1c(=O)c2cccn2c2cccnc21)N1CCN(c2ccc(F)cc2)CC1	TDP-43 yeast inh 13µM (no result: aSyn yeast inh)
O=C(Nc1ccccc1C(=O)NCc1ccccc1)c1ccccc1Br	none
CC(=O)c1cccc(NC(=O)c2nc(-c3ccc(C)cc3)n3c2CCCCC3)c1	FUS suppressor inconclusive, TDP-43 yeast inh 20µM
Fc1cccc(Cl)c1Cn1c(-c2cccs2)nc2ccccc21	TDP-43 yeast inh inconclusive (no result: aSyn yeast inh)
O=C(c1cc(-c2ccc3c(c2)OCO3)on1)N1CCN(c2ccc(F)cc2)CC1	none
COC(=O)[C@@]1(Cc2ccc(F)cc2)[C@H]2c3cc(C(=O)N(C)C)n(CC4CC4)c3C[C@H]2CN1C(=O)c1ccccc1	FUS suppressor 25µM
C[C@H](CO)N1C[C@H](C)[C@@H](CN(C)C(=O)Nc2ccc(C(F)(F)F)cc2)Oc2c(NC(=O)NC3CCCCC3)cccc2C1=O	FUS suppressor 28µM
COc1ccc(-c2nc(NC(=O)c3ccco3)sc2C)cc1	none
Cc1ccc(N2CN(CCc3ccccc3)CNC2=S)cc1	Abeta rescue 11µM
CCN1C(=O)[C@H]2[C@@H](c3ccc(-c4ccc(OC)cc4)cc3)N3CCC[C@@]3(C(=O)OC)[C@H]2C1=O	FUS suppressor 28.2µM, TDP-43 yeast inh inconclusive
Cc1cccn2c(=O)c(C=O)c(N3CCCCC3)nc12	none
O=C(Nc1ccc(F)cc1)OCc1cn(Cc2ccc(F)cc2F)nn1	none (no result: Abeta rescue, aSyn yeast inh, TDP-43 yeast inh)
CC(C)(C)OC(=O)N1CCC(c2c(C(=O)N3CCN(c4ccc(Cl)cc4)CC3)cnn2-c2ccc(F)cc2F)CC1	FUS suppressor 22.4µM, TDP-43 yeast inh inconclusive (no result: aSyn yeast inh)
CCOc1ccc(C(=O)NCC(=O)OCc2c(F)cccc2Cl)cc1	TDP-43 yeast inh 22µM (no result: FUS suppressor)
COc1ccc(N2CCN(c3ncnc4scc(-c5ccc(F)cc5)c34)CC2)cc1	TDP-43 yeast inh 12.6µM
CSc1nn(Cc2ccc(Br)cc2)c(N(C(C)=O)C(C)=O)c1S(=O)(=O)c1ccccc1	TDP-43 yeast inh 35µM (no result: aSyn yeast inh)
CCn1c(SCc2c(F)cccc2F)nc2sc3c(c2c1=O)CCCC3	none (no result: Abeta rescue, aSyn yeast inh, TDP-43 yeast inh)
O=C(NN=Cc1ccc(-c2ccccc2)cc1)c1cc(-c2ccc(Cl)cc2)n[nH]1	none (no result: Abeta rescue, aSyn yeast inh, TDP-43 yeast inh)
Cc1ccc2c(c1)[C@H]1OCC[C@H]1[C@@H](c1ccncc1)N2	none
CC(C)c1ccc2nc(NC(=O)C3CC3)sc2c1	TDP-43 yeast inh 22.4µM
C[C@H](CO)N1C[C@H](C)[C@@H](CN(C)S(=O)(=O)c2ccc(Cl)cc2)Oc2ccc(NS(=O)(=O)c3ccccc3)cc2CC1=O	FUS suppressor 10µM
CCc1cc(C(=O)Cc2ccc(F)cc2)c(O)cc1O	TDP-43 yeast inh 13µM
O=C(NCCc1ccccc1)OCc1cn(-c2cccc(F)c2F)nn1	none (no result: Abeta rescue, aSyn yeast inh, TDP-43 yeast inh)
CCCCCCCCN1C(=O)[C@H](CC(=O)N2CCOCC2)C[C@@]2(C(=O)OC)CC(C)(C)CC=C12	FUS suppressor 13µM, aSyn yeast inh inconclusive, TDP-43 yeast inh inconclusive
O=C(Nc1ccc2c(c1)OCCO2)C(C1CC1)n1c(=O)c(-c2ccco2)nc2ccccc21 (configuration not stated)	TDP-43 yeast inh inconclusive
O=C(COC(=O)/C=C/c1ccc(Cl)c(Cl)c1)NC1CC1	TDP-43 yeast inh 10µM (no result: FUS suppressor)
COc1ccc(C(=O)CC2(O)C(=O)N(Cc3cccc(C(F)(F)F)c3)c3ccccc32)cc1 (configuration not stated)	FUS suppressor inconclusive, aSyn yeast inh inconclusive, TDP-43 yeast inh 22µM
OC1Cc2ccccc2C1Nc1cccc(C(F)(F)F)c1 (configuration not stated)	aSyn yeast inh inconclusive, TDP-43 yeast inh 12.6µM (no result: FUS suppressor)
COc1cc(OC)c(C2SCCCS2)cc1OC	TDP-43 yeast inh 35µM (no result: FUS suppressor)
Cc1cc2cc(C(=O)N3CCc4c([nH]c5ccccc45)C3c3ccccn3)ccc2o1 (configuration not stated)	FUS suppressor inconclusive, aSyn yeast inh inconclusive, TDP-43 yeast inh 25µM
CCn1c(-c2cc(-c3ccc(OC(C)C)cc3)nc3ccccc23)n[nH]c1=S	FUS suppressor 35µM, TDP-43 yeast inh inconclusive
Cc1cccc(C)c1OCC(=O)N/N=C/c1ccc2c(c1)OCO2	none
Cc1cccc2sc(NC(=O)Cn3cccc3)nc12	Abeta rescue 11.2µM
CC(=O)c1cc(-c2ccccc2S(=O)(=O)NC(C)(C)C)c(=O)n2c1CCC2	none (no result: Abeta rescue, aSyn yeast inh, TDP-43 yeast inh)
CCNC(=O)n1nccc1C(C)Oc1ccc(Cl)cc1 (configuration not stated)	TDP-43 yeast inh 11.2µM
O=C(COC(=O)C1(c2ccccc2F)CCCC1)NCc1ccc2c(c1)OCO2	TDP-43 yeast inh 16µM (no result: FUS suppressor)
CCC(C)(C)n1nnnc1C(c1cc2cccc(C)c2[nH]c1=O)N1CCCC1 (configuration not stated)	FUS suppressor 32µM
COc1ccc(OC)c(/C=C/C(=O)c2ccc3c(c2)OCCO3)c1	TDP-43 yeast inh 11.2µM
CCOC(=O)c1cccc(NC(=O)N2Cc3ccccc3Oc3ncccc32)c1	none (no result: aSyn yeast inh)
S=C(NCCc1cccc(Cl)c1)NC1CCCCC1	Abeta rescue 7.1µM
O=C(Oc1ccc(O)cc1)C12CC3CC(CC(C3)C1)C2	TDP-43 yeast inh 14µM
CCc1ccc(NC(=O)CSc2nccn2-c2cccc(C)c2C)cc1	aSyn yeast inh inconclusive, TDP-43 yeast inh 32µM
C=CCn1c(C)cc(C(=O)CSc2nc3ccccc3[nH]2)c1C	none
CC(C)(C)c1cc2nc(NCc3cccc(Cl)c3)ccn2n1	Abeta rescue inconclusive, aSyn yeast inh inconclusive, TDP-43 yeast inh 25µM
COCCn1c(CCC(=O)O)ccc1-c1cccs1	none
COc1ccc(CN2C(=O)N(c3ccc(F)cc3)C(=O)C2CC(=O)Nc2cc(OC)cc(OC)c2)cc1 (configuration not stated)	none (no result: aSyn yeast inh)
N/C(=N\OC(=O)CCC1CCCC1)c1ccc([N+](=O)[O-])cc1	TDP-43 yeast inh 20µM
O=C(Nc1cccc(OC(F)(F)F)c1)C1Cc2c(-c3ccc(Cl)cc3)ccnc2O1 (configuration not stated)	aSyn yeast inh inconclusive
CC(C)CN1C(=O)[C@@]2(CC(=O)N(C)C2c2ccccc2)c2cc(-n3cc(CN(C)C)nn3)ccc21 (some centres not stated)	none (no result: Abeta rescue, aSyn yeast inh, TDP-43 yeast inh)
COc1cc2ncc(S(=O)(=O)c3ccccc3)c(N3CCCC(C)C3)c2cc1OC (configuration not stated)	FUS suppressor inconclusive, TDP-43 yeast inh 28µM
Cc1nc([N+](=O)[O-])c(NCCO)n1Cc1ccccc1	none
CCOC(=O)c1ccc(N2C(=O)C3C(C2=O)C(C(=O)c2ccc(Cl)cc2)N2CCCC32)cc1 (configuration not stated)	FUS suppressor 13µM
CC1COCC(C)N1S(=O)(=O)c1ccc2c(c1)CCN2C(=O)C1CCC1 (configuration not stated)	none (no result: Abeta rescue, aSyn yeast inh, TDP-43 yeast inh)
COc1cccc(-c2cc3nc(-c4ccco4)cc(N4CCN(C(C)=O)CC4)n3n2)c1	none (no result: Abeta rescue, aSyn yeast inh, TDP-43 yeast inh)
Cc1occc1-c1nnc(SCC(=O)Nc2ccncc2)n1-c1ccccc1	none (no result: Abeta rescue, aSyn yeast inh, TDP-43 yeast inh)
CC1(C(=O)O)CCCN(C(=O)C2(c3ccc(Cl)cc3)CCCC2)C1 (configuration not stated)	TDP-43 yeast inh 18µM
COc1cccc(N2CCN(C(=O)COc3cc(=O)n(C)c4ccccc34)CC2)c1	none (no result: Abeta rescue, aSyn yeast inh, TDP-43 yeast inh)
Cc1ccc(-c2nc(C3CCCN(S(=O)(=O)c4cccs4)C3)no2)cc1 (configuration not stated)	none (no result: Abeta rescue, aSyn yeast inh, TDP-43 yeast inh)
C1=Nc2ccccc2/C1=C/c1ccccc1	none (no result: FUS suppressor, Abeta rescue, TDP-43 yeast inh)
Cc1ccc2cc(C#N)c(N3CCCN(S(=O)(=O)c4ccccc4)CC3)nc2c1C	FUS suppressor 6.3µM

Screening data as filed in PubChem BioAssay.
